# Assay results reported in PubChem BioAssay AID1010 (Sanford-Burnham Center for Chemical Genomics, 2008).
# Among all 48,000 compounds or so, about 160 (0.33%) were called active. Shown is part of a subset that was picked to be rich in actives. Values without a mark were called inactive.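 The calls were made as follows: active = survival measured by cellular ATP above 50% at 15 µg/ml in the first screen; inactive = the rest.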
# Test: protection against thapsigargin ER stress killing – CSM14.1 cells, ATP luminescence, primary screen (AID 1010);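 also: cell death triggered by about 15 µM thapsigargin; ATP read 24 h after thapsigargin was added; plate controls were thapsigargin with DMSO for no effect and DMSO without thapsigargin for full effect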
# Details: CSM14.1 thapsigargin ER stress survival, stronger effect = higher value, screened at 15 µg/mL (by protocol)
row,SMILES,relative survival (cellular ATP)
1,O=C1CCCC2=C1C(c1ccc(Cl)cc1)Nc1ccc(C(=O)c3ccccc3)cc1N2 (centres undefined),72.5% (active)
2,CCCCCCCCC(=O)N/N=C/c1ccsc1C,2.5%
3,Cn1cc(/C=C2/SC(=S)N(c3ccccc3)C2=O)c2ccccc21,6.8%
4,O=C(NCc1cccnc1)c1cnn2c(C(F)(F)F)cc(-c3cccs3)nc12,2.5%
5,C/C(Cn1nnc([N+](=O)[O-])n1)=N/NC(=O)Cc1ccccc1,-8.3%
6,O=C1S/C(=C/c2ccc(-c3ccc(Cl)cc3Cl)o2)C(=O)N1c1ccccc1,7%
7,COc1ccc(C2CC(=O)C3=C(C2)Nc2ccccc2NC3c2cc3c(cc2[N+](=O)[O-])OCO3)cc1 (centres undefined),-4.3%
8,COc1ccc(Br)cc1-c1nc2nnc(C)n2[nH]1,7.4%
9,O=C(O)CCCNC(=O)c1ccccc1NC(=O)c1ccccc1,7.8%
10,CCCCS(=O)(=O)CC(O)COc1ccccc1 (centres undefined),10.3%
11,O=C(Nc1cccc(F)c1)c1sc2ccccc2c1Cl,1.2%
12,C/C(=N\NC(=O)c1cccc([N+](=O)[O-])c1)c1cccnc1,2.9%
13,O=C(NC1CCCCCC1)c1ccc([N+](=O)[O-])o1,-27.9%
14,COc1cccc(/C=N/NC(=O)c2cc(-c3ccc4ccccc4c3)n[nH]2)c1,5.9%
15,CC(C)(C)C(=O)CN1C2=NCCN2c2ccccc21,-3.6%
16,CCOc1cc(C=C2C(=O)c3ccccc3C2=O)ccc1OCc1ccc(Cl)cc1Cl,11.4%
17,CC(=O)Nc1ccc(C(=O)N2CCN(c3ccccc3)CC2)cc1,-6.3%
18,Cc1ccc([N+](=O)[O-])cc1NC(=O)C12CC3CC(CC(C3)C1)C2,-1.4%
19,Cc1cc(NC(=O)COC(=O)/C=C/c2ccc([N+](=O)[O-])cc2)no1,1.8%
20,COc1ccccc1-n1cnc2cc(NC(=O)c3ccccc3)ccc21,97.4% (active)
21,COc1ccc(C2/C(=C(\O)c3ccc(F)cc3)C(=O)C(=O)N2c2nncs2)cc1 (centres undefined),-1.4%
22,Cc1[nH]n(-c2ccccc2)c(=O)c1C(c1ccc(C(F)(F)F)cc1)c1c(C)[nH]n(-c2ccccc2)c1=O,4.8%

row,SMILES,relative survival (cellular ATP)
1,COC(=O)C(C)NC(=O)CCC1CCCCC1 (centres undefined),4.2%
2,N#Cc1ccc(/C=N/Nc2nc(-c3ccccc3)cs2)cc1,5.1%
3,CN(C)CCOC(=O)CCN1C(=O)/C(=C/c2ccc(Cl)cc2Cl)SC1=S,-20.4%
4,O=C(NCc1ccncc1)c1cccc([N+](=O)[O-])c1,2.2%
5,COc1cc(C2Nc3ccc4ccccc4c3C3=C2C(=O)CC(C)(C)C3)c(Br)cc1O (centres undefined),1.3%
6,CCCN1C(=O)c2ccccc2NC1c1ccc(O)c(OC)c1 (centres undefined),-2.6%
7,CCOc1ccc(N2C(=O)CC(NCc3cccnc3)C2=O)cc1 (centres undefined),5.5%
8,CCN1C(=O)/C(=C\c2ccc(OC)c([N+](=O)[O-])c2)C(C(=O)OC)=C1C,11.8%
9,Cc1nn(C(=O)C23CC4CC(CC(C4)C2)C3)c(C)c1Sc1ccc([N+](=O)[O-])cc1,6.7%
10,O=C(Nc1nc(-c2ccc3ccccc3c2)cs1)c1ccc(Cl)cc1[N+](=O)[O-],2%
11,Cc1nnc(N2C(=O)c3ccc(-c4nc5ccccc5c(=O)o4)cc3C2=O)s1,5.9%
12,COc1ccc(NC2SC(=O)NC2=O)cc1 (centres undefined),11.7%
13,CC(=O)Oc1ccc2occ(C(=O)c3ccc(C)cc3)c2c1,-6.1%
14,C/C(CC(=O)Nc1cccc2ccccc12)=N\NC(=O)c1ccoc1C,5.7%
15,NC1=NC(=O)/C(=C/c2ccc(OCc3cccc4ccccc34)cc2)S1,2.9%
16,CC(=O)c1ccc(NC(=S)NC(NC(=O)N(C)C)C(Cl)(Cl)Cl)cc1 (centres undefined),-1.5%
17,O=C(/C=C/c1ccccc1Cl)c1ccc(NC(=O)c2cccs2)cc1,1.3%
18,Cc1cccc(C)c1OCC(=O)Nc1sc2c(c1C(N)=O)CCC2,10.1%
19,CC1=C(C(=O)Nc2ccccc2)C(c2ccco2)N2C(=O)CSC2=N1 (centres undefined),2.3%
20,CCCCOC(=O)C1=C(C)NC2=C(C(=O)CC(c3ccccc3)C2)C1c1ccc(O)c([N+](=O)[O-])c1 (centres undefined),3.8%
21,CC(=O)Nc1ccccc1NC(=O)COc1ccc(C)cc1C,6.5%
22,CC(=O)N(C1=C(Cl)C(=O)c2ccccc2C1=O)c1cccc(Br)c1,11.1%

row,SMILES,relative survival (cellular ATP)
1,CCN(CC)c1ccc(Nc2nc(-c3sc(C)nc3C)cs2)cc1,49.2%
2,COc1ccc(C2CC(=O)C3=C(C2)Nc2ccccc2NC3c2ccc(SC)cc2)cc1 (centres undefined),7.4%
3,C=CCOc1cccc(/C=N/NS(=O)(=O)c2ccc(Cl)cc2)c1,3.1%
4,Cc1cc(Cl)ccc1NC(=O)CCc1ccccc1,5.6%
5,O=C(O)c1cc(-c2ccc(/C=N/Nc3ccc(Cl)c(Cl)c3)o2)ccc1Cl,-2.2%
6,COc1ccccc1/C=N/NC(=O)c1cc(C23CC4CC(CC(C4)C2)C3)[nH]n1,3%
7,COc1cc(OC)cc(C(=O)N/N=C(\C)CC(=O)Nc2ccccc2-c2ccccc2)c1,66% (active)
8,O=C(NNC(=O)c1cc(NC(=O)c2ccc([N+](=O)[O-])cc2)cc(C(=O)NNC(=O)c2ccccc2)c1)c1ccccc1,10%
9,O=C(CSc1nnc(-c2cccs2)n1-c1ccccc1)c1cccc([N+](=O)[O-])c1,-3.1%
10,COc1ccc(/C=C2\SC(=S)N(CC(=O)OCCN(C)C)C2=O)cc1,-6.1%
11,O=C(NCCCCOc1ccccc1)C(O)(c1ccccc1)c1ccccc1,5.8%
12,COC(=O)C1=C(C)NC2=C(C(=O)CC(c3ccccc3)C2)C1c1cccc(I)c1 (centres undefined),22.6%
13,COc1cc(/C=C2/NC(=S)NC2=O)ccc1OCc1ccccc1Cl,1.9%
14,CCOc1nc(-c2ccccc2)cc(-c2ccc(Br)cc2)n1,1.9%
15,CCO/N=C1/CC(c2ccccc2)Cc2onc(C)c21 (centres undefined),13.2%
16,CCOc1cccc(-c2cc(C(=O)N3CCCCCC3)c3ccccc3n2)c1,3.9%
17,Cc1ccc(-c2[nH]ncc2/C=N/NC(=O)c2ccc(Br)cc2)cc1,3.5%
18,CC(C)(C)CC(C)(C)NC(=O)CSc1nc2ccccc2[nH]1,12.7%
19,CC(=O)Nc1ccc(NC(=O)c2ccccc2-c2ccccc2C(=O)O)cc1,7.5%
20,CN(C)c1cccc(C(=O)N2CCN(c3cccc(Cl)c3)CC2)c1,-2.8%
